Test results published in PubChem BioAssay (EPA / NIEHS).
Calls of active or inactive are those of the source. The calls were made as follows: active = hit-call score of the fitted dose curve at least 0.9, where 1 is the maximum; inactive = score below 0.9.

Tests used:
[1] = CCTE_Harrill_HTTr_Viability_MCF7: CCTE's 6-hour Cell Viability Assessment for the High-Throughput Transcriptomics (HTTr) Platform, in MCF-7 cells cultured in DMEM + 10% fetal bovine serum, Harrill Lab (AID 2284010)
Procedure, shortened: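 Membrane integrity was scored by high-content imaging of propidium iodide dye exclusion after a 6 h exposure across an eight-point dilution series. Data were fitted bidirectionally relative to DMSO as negative control and baseline.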

[2] = CCTE_Shafer_MEA_acute_spike_number: CCTE's Neural Acute Assay for Total Number of Spikes, Shafer Lab (AID 2284008);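 as to AC50: curve fitted for decrease in spike count so AC50 reflects inhibitors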
Procedure, shortened: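 Using an adaptive detector set to 8x rms noise, spikes were counted in 40-min windows before and after compound addition (0.03-40 uM) to rat cortical networks at 37 C; the well-level change from baseline was analysed relative to DMSO.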

[3] = CCTE_Shafer_MEA_acute_firing_rate_mean: CCTE's Neural Acute Assay for Mean Firing Rate, Shafer Lab (AID 2284009);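 also: analyzed for loss of signal so actives lower firing rate relative to DMSO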
Procedure, shortened: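 Read-out: well-mean spike rate (spikes/recording length/electrodes), % change from 40 min pre-dose baseline to 40 min with compound. Rat cortical cultures, DIV 13 or 15, 37 C; 0.03-40 uM; DMSO as negative control.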

[4] = CCTE_Harrill_HTTr_Apoptosis_MCF7: CCTE's 6-hour Apoptosis Assessment for the High-Throughput Transcriptomics (HTTr) Platform, in MCF-7 cells cultured in DMEM + 10% fetal bovine serum, Harrill Lab (AID 2284011)
Procedure, shortened: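 Apoptosis in MCF-7 cells grown in DMEM with 10% fetal bovine serum was scored after a six hour exposure by high content imaging of caspase-3/7 activation (CellEvent Caspase 3/7 Green), with DMSO serving as negative control and baseline.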

[5] = CCTE_Shafer_MEA_acute_burst_number: CCTE's Neural Acute Assay for Single-Electrode Bursts, Shafer Lab (AID 2284013)
Procedure, shortened: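 Rat cortical cultures, DIV 13/15; 40 min baseline, then 40 min with compound 0.03-40 uM, 37 C. Spikes: 300-5000 Hz band-pass, threshold 8x rms noise. Readout = % change in single-electrode bursts vs baseline, loss-of-signal fit.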

[6] = CCTE_Shafer_MEA_acute_burst_duration_mean: CCTE's Neural Acute Assay for Mean Burst Duration, Shafer Lab (AID 2284014);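 also: hits are decreases in mean burst duration relative to DMSO controls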
Procedure, shortened: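 Primary rat cortical neurons on 16-electrode MEA wells, treated on DIV 13 or 15 with compound (0.03-40 uM; ≥3 wells each). 40-min baseline and 40-min exposure recordings at 37 C; percent change in mean burst duration per well versus DMSO.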

[7] = CCTE_Shafer_MEA_acute_per_burst_spike_number_mean: CCTE's Neural Acute Assay for Average Number of Spikes Per Burst, Shafer Lab (AID 2284015);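 also: hits are decreases in mean spikes per burst versus baseline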
Procedure, shortened: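 We recorded spontaneous network firing of rat cortical neurons for 40 min before and 40 min during exposure to compound at 0.03-40 uM, at 37 C. Spikes were detected adaptively at 8x rms noise, and the change in average spikes per burst was fitted against DMSO.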

[8] = CCTE_Shafer_MEA_acute_burst_percentage_std: CCTE's Neural Acute Assay for Standard Deviation of Burst Percentage, Shafer Lab (AID 2284018);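 also: fitted in the negative direction so actives lower burst percentage SD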
Procedure, shortened: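 Primary rat cortical neurons on 16-electrode MEA wells were recorded 40 min at baseline (DIV 13 or 15), then 40 min after compound (0.03-40 uM), at 37 C. Well value is SD across electrodes of spikes-in-bursts/total spikes; endpoint is percent change, DMSO-referenced.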

[9] = CCTE_Shafer_MEA_acute_per_network_burst_spike_number_mean: CCTE's Neural Acute Assay for Average Number of Spikes in a Network Burst, Shafer Lab (AID 2284019);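 as to AC50: curve fitted for loss of signal so actives reduce spikes per network burst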
Procedure, shortened: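 Primary rat cortical neurons on 16-electrode MEA wells, DIV 13 or 15, 37 C; 40-min baseline then 40-min recording with compound (0.03-40 uM). Spikes per network burst (total spikes/number of bursts) expressed as percent change from baseline, DMSO reference.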

[10] = CCTE_Shafer_MEA_acute_per_network_burst_spike_number_std: CCTE's Neural Acute Assay for Standard Deviation of Number of Spikes in a Network Burst, Shafer Lab (AID 2284020);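 also: fitted for decrease in spike-number SD versus DMSO so actives lower it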
Procedure, shortened: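 Primary rat cortical neurons on 48-well MEAs (16 electrodes/well) recorded at DIV 13 or 15: 40-min baseline, then 40 min with compound (0.03-40 uM), 37 C. Value is percent change in SD of spikes per network burst, relative to DMSO.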

[11] = CCTE_Shafer_MEA_acute_per_network_burst_electrodes_number_mean: CCTE's Neural Acute Assay for Mean Number of Electrodes in a Network Burst, Shafer Lab (AID 2284021);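 also: curves fitted for decreases only so hits reduce electrodes per burst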
Procedure, shortened: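 Percent change from baseline in average electrode count per network burst, rat cortical cultures on 48-well MEAs; 40-min recordings each side of exposure, DIV 13 or 15; threshold 8x rms noise; DMSO as negative control.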

[12] = CCTE_Shafer_MEA_acute_network_burst_percentage: CCTE's Neural Acute Assay for Percentage of Network Bursts, Shafer Lab (AID 2284022);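 also: curves fitted for loss so actives lower network burst percentage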
Procedure, shortened: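 On DIV 13 or 15, at least three wells of rat cortical neurons per compound are dosed at 0.03-40 uM. Spontaneous firing is detected at 8x rms noise for 40 min before and after dosing at 37 C. The percent change in network-burst spike share is reported.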

[13] = CCTE_Shafer_MEA_acute_cross_correlation_area: CCTE's Neural Acute Assay for Area of Cross Correlation, Shafer Lab (AID 2284024);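 also: area under pooled inter-electrode spike cross-correlation near zero lag as percent change from own baseline; curves fitted for loss of cross-correlation area so actives lower synchrony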
Procedure, shortened: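 Extracellular recordings from cultured rat cortical neurons measure network synchrony as cross-correlation area; each well's post-compound value (0.03-40 uM, 40 min) is compared with its own 40 min baseline to give percent change.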

[14] = CCTE_Shafer_MEA_acute_cross_correlation_HWHM: CCTE's Neural Acute Assay for Cross Correlation at Half Width at Half Maximum, Shafer Lab (AID 2284026);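 also: percent change per well from pre-dose baseline in spike cross-correlogram half width; hits are a decrease in cross-correlogram half width relative to DMSO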
Procedure, shortened: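 Percent change in cross-correlogram half width at half maximum, narrower meaning more synchrony, was derived per well from paired 40-min recordings before and during exposure to 0.03-40 uM compound in rat cortical cultures at 37 C.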

[15] = CCTE_Shafer_MEA_acute_synchrony_index: CCTE's Neural Acute Assay for Synchrony, Shafer Lab (AID 2284027);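 also: network synchrony index of spontaneous spiking in primary rat cortical neurons on MEAs; fitted for loss of signal so actives lower synchrony relative to DMSO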
Procedure, shortened: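 Primary rat cortical neurons on 16-electrode MEA wells were recorded 40 min at baseline (DIV 13 or 15) and 40 min after compound (0.03-40 uM) at 37 C. Synchrony index (0-1) expressed as percent change from baseline, versus DMSO.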

Measured: AC50

CCN(Cc1c(F)cccc1Cl)c1c([N+](=O)[O-])cc(C(F)(F)F)cc1[N+](=O)[O-]
inactive: [1]

CCCCC(CC)CN1C(=O)C2C3C=CC(C3)C2C1=O (stereo not given)
active: [2] 30100 nM | [3] 30100 nM | [8] 30300 nM | [9] 4100 nM | [10] 29800 nM | [15] 4020 nM
inactive: [1] | [4] | [5] | [6] | [7] | [11] | [12] | [13] | [14]

N[C@@H](Cc1cc(I)c(Oc2ccc(O)c(I)c2)c(I)c1)C(=O)O
inactive: [1]

O=C(c1ccccc1)C1CCCCC1
active: [14] 8120 nM
inactive: [2] | [3] | [5] | [6] | [7] | [8] | [9] | [10] | [11] | [12] | [13] | [15]

O=C(Nc1ccc([N+](=O)[O-])cc1Cl)c1cc(Cl)ccc1O
active: [2] 115 nM | [3] 114 nM | [5] 94.4 nM | [6] 621 nM | [7] 292 nM | [9] 179 nM | [10] 370 nM | [11] 301 nM | [12] 252 nM | [13] 77.4 nM | [14] 1080 nM | [15] 277 nM
inactive: [1] | [4] | [8]
